Bioassay records (PubChem)
This is a sample that favours compounds with a hit; in the whole collection about 2.6% have one here.
SmPrx2 inh: Schistosoma Mansoni Peroxiredoxins (Prx2); Schistosoma mansoni peroxiredoxin 2 (Prx2); S. mansoni Prx2 activity coupled to TGR/GSH (TGR is thioredoxin glutathione reductase), NADPH fluorescence loss, qHTS; Potency, µM; hit rate 0.07% among 65,000; AID 448, 2006
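Coupled assay in which S. mansoni TGR passes NADPH reducing equivalents via glutathione to Prx2, which reduces H2O2. Compounds were preincubated 15 min at room temperature with 25 nM TGR/50 nM Prx2 mix. Kinetic NADPH fluorescence loss (ex 365/em 450 nm) was monitored.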
LT uptake inh: qHTS Assay for Anthrax Lethal Toxin Internalization; hit rate 0.67% among 70,000; Cells, anthrax lethal toxin internalization, FRET ratio (460/530); Potency, µM (top dose mostly 40 µM), for the others: at the highest dose activity change, negative = inhibition, most hits filed as inhibitors; AID 912, 2007; also: % is scaled to controls: 0 for no effect and ±100 for the full control effect; nearly all actives have a fitted effect of over 50% in size
AmpC det inh: Promiscuous and Specific Inhibitors of AmpC Beta-Lactamase (assay with detergent); P00811; purified AmpC, nitrocefin hydrolysis with detergent; Potency, µM (series often up to 28.7 µM), inactives show at the highest dose activity change, negative = inhibition; hit rate 0.09% among 71,000; active = well fitted curve in the direction sought with a large enough effect; inconclusive = small, poorly fitted or top-dose-only effect; also: % is scaled to controls: 0 for no effect and ±100 for the full control effect
Target sequence (P00811 whole entry, looked up): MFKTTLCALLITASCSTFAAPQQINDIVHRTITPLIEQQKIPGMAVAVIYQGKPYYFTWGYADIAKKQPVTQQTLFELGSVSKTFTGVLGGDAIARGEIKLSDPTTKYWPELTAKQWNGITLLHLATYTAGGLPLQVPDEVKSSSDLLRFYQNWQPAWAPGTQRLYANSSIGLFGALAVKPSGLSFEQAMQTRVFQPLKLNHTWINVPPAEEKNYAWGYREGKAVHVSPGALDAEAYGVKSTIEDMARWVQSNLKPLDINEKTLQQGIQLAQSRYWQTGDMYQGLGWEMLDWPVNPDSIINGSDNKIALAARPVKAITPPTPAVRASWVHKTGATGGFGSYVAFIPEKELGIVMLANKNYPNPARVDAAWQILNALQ
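E. coli AmpC (5.3 nM) in 20 mM phosphate pH 7.0 with 0.01% Triton X-100, preincubated 15 min RT with compound; nitrocefin (2 uL of 800 uM stock) hydrolysis followed by 480 nm absorbance every 20 s over 4 min.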
AmpC inh no det: Promiscuous and Specific Inhibitors of AmpC Beta-Lactamase (assay without detergent). hit rate 1.8% among 71,000. P00811. Potency, µM (highest dose often 28.7 µM), without a hit: top-dose activity change, negative = inhibition. AID 585, 2007. AmpC nitrocefin hydrolysis, absorbance 480 nm, no detergent; also: % of control where 0% means no effect
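AmpC in 20 mM phosphate buffer pH 7.0 was preincubated 15 min at room temperature with compounds. Nitrocefin (800 uM stock) was then added and hydrolysis followed at 480 nm every 20 s for 4 min.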
An asterisk follows results filed as active; i = inactive; ? = inconclusive; · = no result given; ! = repeats disagree; [ ] = remark or other dose. Unless noted, calls follow the shape of the full dose curve. Potency is read from the fitted curve at half-maximal effect.

SMILES | SmPrx2 inh | LT uptake inh | AmpC det inh | AmpC inh no det
CC(=O)/C(=C\c1ccccc1F)C(=O)c1ccccc1 | >57 | -18%[8 µM] | -2%[5.75 µM] | -12%[5.75 µM]
Clc1cccc(N2CCN(Cc3nc(-c4ccccc4)no3)CC2)c1 | >57 | ? | 13% | 4µM*[single pt active]
Cn1c(C(=O)Nc2ccc3c(c2)OCCO3)cc2c(=O)n(C)c3ccccc3c21 | >57 | ? | 13% | 70%
CC1CCCC(C)N1c1nnc(N)s1 (stereo not given) | >57 | -6% | 12% | 4µM*[single pt active]
CCOc1ccc2nc(NC(=O)COC)sc2c1 | >57 | 6% | -4% | 8%
O=C(Nc1cccc(-c2nnc(-c3ccccc3)o2)c1)c1ccc(Br)o1 | ? | 10µM* | 0% | 52%
CN(C)CCCn1cc(C2=C(c3c[nH]c4ccccc34)C(=O)NC2=O)c2ccccc21 | >57 | 0.4µM* | -3% | 36%
Cc1ccc(OCC(O)CN2CCN(Cc3ccc4c(c3)OCO4)CC2)c(C)c1 (stereo not given) | >57 | ? | -4% | 92%
CC(=O)c1cccc(NC2c3ccccc3C(=O)N2Cc2ccc3c(c2)OCO3)c1 (stereo not given) | >57 | -18% | 13% | 4µM*[single pt active]
Cc1nc2cnc(N(C)C)nc2n(C2CC2)c1=O | >57 | 1% | -4% | 1%
Cc1ccc2c(c1)NC(=O)C(CC(=O)NCCCN1CCCC1)O2 (stereo not given) | >57 | -5% | 9% | 4µM*[single pt active]
O=C(CSc1nnc(Cc2cc(=O)[nH]c(=O)[nH]2)n1-c1ccc(Cl)cc1)NCC1CCCO1 (stereo not given) | >57 | 4% | -2% | 7%
COC(=O)c1ccc(OCC(O)CN2CCC(C)CC2)cc1 (stereo not given) | >57 | 0% | 9% | -4%
O=c1c2ccccc2sn1-c1ccc(S(=O)(=O)N2CCCC2)cc1 | >57 | 0.13µM* | -5% | -6%
Cn1c(Cn2c(=O)sc3ccccc32)nnc1SCC(=O)Nc1cccc(F)c1 | >57 | -2% | 13% | 4µM*[single pt active]
Cc1noc(C)c1-c1nc(NC2CCNCC2)c2ccccc2n1 | >57 | 6% | 7% | 9%
Nc1ccc(-c2ccc(N)c(O)c2)cc1O | · | ? | 12% | 0.79µM*
CC(C)=C1C(=O)C(c2ccccc2)=C2CN3C(=O)N(CCc4ccccc4)C(=O)[C@]3(C)[C@H]21 | >57 | -16% | -2% | 27%
CC(C)Cc1cc(C(=O)Nc2ccc(F)cc2F)no1 | >57 | -14% | 11% | 4µM*[single pt active]
CC#C[C@@]1(O)CC[C@H]2[C@@H]3CCC4=CC(=O)CCC4=C3[C@H](c3ccc(N(C)C)cc3)C[C@]21C | >57 | ? | -4%[12.8 µM] | 90%[12.8 µM]
CCOCCCNC(=O)c1cc2c(-c3ccc(Cl)cc3)nn(C)c2s1 | >57 | -10% | 8% | 130%
CC(C)C[C@@H](CC(=O)N[C@@H](CCCN)CC(=O)N[C@@H]1CCCC[C@H]1C(=O)N[C@H](CC(=O)N[C@@H](CCC(=O)O)CC(=O)O)Cc1c[nH]c2ccccc12)NC(=O)[C@@H]1CNCC[C@H]1N | >57 | -10% | -6% | 128%
COc1cccc2c1C(=O)c1c(O)c3c(c(O)c1C2=O)C[C@](O)(C(=O)CO)C[C@@H]3O[C@H]1C[C@H](N)[C@@H](O)[C@H](C)O1 | >57 | 0%[8 µM] | -2%[5.75 µM] | 2%[5.75 µM]
CCNc1ncc2nc(-c3cn(C)c4ccccc34)c(=O)n(CCC#N)c2n1 | >57 | ? | 0% | 21%
CCCOc1nc2c(c(=O)n(C)c(=O)n2C)n1CCC | >57 | -3% | 22% | 11%
SMILES | SmPrx2 inh | LT uptake inh | AmpC det inh | AmpC inh no det
CCn1c2ccccc2c2nnc(SCc3ccccc3)nc21 | >57 | ? | 12% | 4µM*[single pt active]
CN1CCN(C2=C(Cl)C(=O)N(c3cccc(Cl)c3)C2=O)CC1 | · | 0% | 6% | -13%
COc1ccc(NC(=O)N2CC[C@@]3(CCCN(C(=O)c4cccn4C)C3)C2)cc1 | >57 | ? | -2% | 21%
CN(C)CCCN1c2ccccc2Sc2ccccc21 | >57 | 10µM* | -1%[12.8 µM] | 28%[12.8 µM]
Cc1ccccc1C1CC(c2ccccc2)Nc2ncnn21 (stereo not given) | >57 | -23% | 10% | 4µM*[single pt active]
CCOc1ccc(C2CC(c3ccc(F)cc3)n3ncnc3N2)cc1 (stereo not given) | >57 | -13% | 12% | 4µM*[single pt active]
CN(C)c1nc(-c2ccccc2C(F)(F)F)nc2ccccc12 | >57 | ? | 8% | 24%
Cc1nnc(NC(=O)CCCCCN2C(=O)C3C4C=CC(C4)C3C2=O)s1 (stereo not given) | · | 1% | 8% | 4µM*[single pt active]
COc1ccc(C)cc1NC(=O)c1ccoc1C | · | 7% | 2% | 2%
Cc1nnc2ccc(N3CCN(c4ccccn4)CC3)nn12 | >57 | -4% | 15% | 4µM*[single pt active]
CNCC[C@H](Oc1ccccc1C)c1ccccc1 | >57 | 0% | -3% | 2%
COc1ccccc1NC(=O)C1(C)Cc2ccccc2C(=O)O1 (stereo not given) | >57 | -1% | 7% | 4µM*[single pt active]
[Cd+2].[Cl-].[Cl-] | · | ? | 10% | -8%
CC[C@H](CO)NC(=O)[C@@H]1C=C2c3cccc4c3c(cn4C)C[C@@H]2N(C)C1 | >57 | -2% | -1% | 13%
COc1ccccc1CN1CC[C@@]2(CCCN(C(=O)c3ccncc3)C2)C1 | >57 | 8% | 1% | 20%
Cc1c(C)c2cc(Cl)c(O)c(CN(C)C)c2oc1=O | · | 11% | 0% | -1%
O=C(Cn1c(C(=O)N2CCc3ccccc3C2)cc2sccc21)c1ccccc1 | >57 | ? | 6% | 16µM*[single pt active]
O=c1[nH]c(SCc2ccccc2Cl)nc2c1cnn2-c1ccccc1 | >57 | ? | 8% | 7.9µM*
Cc1cc(N2CCCN(C)CC2)nc2cc(Cl)ccc12 | · | 10µM* | 6% | 37%
COc1ccc2[nH]cc(CCNc3ncnc4ccc(-c5cccnc5)cc34)c2c1 | >57 | -10% | 9% | 0%
CCOC(=O)c1ccc2ncc(C(=O)OCC)c(NCCN(C)C)c2c1 | >57 | 1% | 14% | 3.2µM*[single pt active]
Cc1ccccc1CS(=O)(=O)c1nnc([C@H](CC(C)C)NC(=O)OC(C)(C)C)o1 | >57 | ? | 7.9µM* | 10µM*
C[C@H](Br)C(=O)c1ccc2cc(Br)c3ccccc3c2c1 | >57 | -9%[8 µM] | -4%[5.75 µM] | 16%[5.75 µM]
CC[n+]1cc(-c2ccccc2)nc(N2CCOCC2)n1 | >57 | 19% | -10% | 16µM*[single pt active]
Cc1oc(C(C)(C)C)cc1C(=O)Nc1ccc2c(c1)OCCO2 | >57 | ? | -2% | 16%
O=C(CCCCCN1C(=O)C2C3C=CC(C3)C2C1=O)Nc1nccs1 (stereo not given) | >57 | 12% | 12% | 2µM*[single pt active]
NS(=O)(=O)c1ccc(NC(=O)CCC2CCCCC2)cc1 | · | -22% | 9% | 7.9µM*
CC1CCCCN1c1nnc(N)s1 (stereo not given) | >57 | 5% | 17% | -5%
